Assay [1] in a line: antimalarial activity against Dd2 strain (AID 2302;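 active means growth inhibition above 50% at the single 2 µM test dose, taken to imply half-maximal potency below 2 µM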;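 further: 0% = DMSO untreated growth and 100% = chloroquine plus artemisinin killed control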). Particulars: P. falciparum Dd2 in RBCs, LDH growth readout, 72 h; at 2 µM; stronger effect = higher value.
Assay [2] in a line: human hepatoma cell viability loss – ATP luminescence, cytotoxicity control for P. falciparum antimalarial project, primary screen (AID 2303;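 active means inhibition above 50%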;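 further: 0% = DMSO wells and 100% = digitonin-killed cells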). Particulars: HepG2 viability, 24-48 h, at 10 µM, stronger effect = higher value.
Assay [3] deals with L-lactate dehydrogenase (Plasmodium falciparum (isolate CDC / Honduras)) (UniProt Q27743). Put plainly: PfLDH activity inhibition – cell lysate, 3D7 strain, counter-screen for P. falciparum growth inhibition project (AID 2304).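 Further: 0% = vehicle and 100% = reference inhibitor.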 To be noted: P. falciparum 3D7 crude extract, LDH APAD/NBT absorbance; at 2 µM; stronger effect = higher value. In general terms: Counterscreens check selectivity or assay interference.
Chain of L-lactate dehydrogenase (Plasmodium falciparum (isolate CDC / Honduras)) (Q27743 whole entry, looked up): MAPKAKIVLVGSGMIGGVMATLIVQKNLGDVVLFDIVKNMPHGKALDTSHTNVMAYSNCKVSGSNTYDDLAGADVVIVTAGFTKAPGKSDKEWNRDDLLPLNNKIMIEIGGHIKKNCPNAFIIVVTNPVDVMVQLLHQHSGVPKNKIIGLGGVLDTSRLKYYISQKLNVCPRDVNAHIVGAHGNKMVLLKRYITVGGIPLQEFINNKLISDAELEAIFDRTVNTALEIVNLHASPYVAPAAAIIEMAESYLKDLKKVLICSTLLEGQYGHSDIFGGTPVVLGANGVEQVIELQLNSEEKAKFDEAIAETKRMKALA

Assay [4] is described as follows: inhibition of 3D7 malaria parasite growth – strain 3D7 (AID 2306).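 Further: 0% = DMSO wells and 100% = chloroquine plus artemisinin control wells.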 To be noted: P. falciparum 3D7 erythrocytic growth, LDH absorbance, 72 h; at 2 µM; stronger effect = higher value.
Assay [5] deals with Calcium-dependent protein kinase 1 (Plasmodium falciparum (isolate 3D7)) (UniProt P62344). The assay can be described thus: PfCDPK1 kinase inhibitors, biochemical, TCAMS library (AID 1159585; cut-off not given, nearly all actives have IC50 up to about 0.98 µM;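 further: inhibitors leave more ATP so luminescence rises with inhibition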). Particulars: recombinant PfCDPK1, Kinase-Glo ATP depletion luminescence. A general note: Kinase-Glo reads ATP consumption through a luciferase reaction.
Chain of Calcium-dependent protein kinase 1 (Plasmodium falciparum (isolate 3D7)) (P62344 whole entry, looked up): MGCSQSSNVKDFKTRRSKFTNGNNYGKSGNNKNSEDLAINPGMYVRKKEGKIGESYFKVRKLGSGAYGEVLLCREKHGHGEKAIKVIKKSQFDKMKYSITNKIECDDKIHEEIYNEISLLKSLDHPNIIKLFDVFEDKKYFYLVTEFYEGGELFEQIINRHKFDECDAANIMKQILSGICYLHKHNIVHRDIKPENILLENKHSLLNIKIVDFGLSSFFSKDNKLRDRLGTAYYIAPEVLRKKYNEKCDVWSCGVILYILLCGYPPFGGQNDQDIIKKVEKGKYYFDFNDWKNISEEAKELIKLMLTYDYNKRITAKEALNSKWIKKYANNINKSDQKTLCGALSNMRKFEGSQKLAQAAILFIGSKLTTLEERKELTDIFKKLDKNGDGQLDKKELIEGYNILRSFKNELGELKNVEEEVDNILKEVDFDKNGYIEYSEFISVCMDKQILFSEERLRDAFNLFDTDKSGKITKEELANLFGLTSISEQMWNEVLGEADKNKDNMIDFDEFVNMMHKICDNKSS
In assay [6] the target is Plasmodium falciparum protein kinase 6 (PK6, PF3D7_1337100) (UniProt Q8IDW1). The assay can be described thus: PfPK6 kinase inhibitors, biochemical, TCAMS library (AID 1159586). Particulars: recombinant PfPK6, Kinase-Glo ATP depletion luminescence.
Chain of Plasmodium falciparum protein kinase 6 (PK6, PF3D7_1337100) (Q8IDW1 1-305): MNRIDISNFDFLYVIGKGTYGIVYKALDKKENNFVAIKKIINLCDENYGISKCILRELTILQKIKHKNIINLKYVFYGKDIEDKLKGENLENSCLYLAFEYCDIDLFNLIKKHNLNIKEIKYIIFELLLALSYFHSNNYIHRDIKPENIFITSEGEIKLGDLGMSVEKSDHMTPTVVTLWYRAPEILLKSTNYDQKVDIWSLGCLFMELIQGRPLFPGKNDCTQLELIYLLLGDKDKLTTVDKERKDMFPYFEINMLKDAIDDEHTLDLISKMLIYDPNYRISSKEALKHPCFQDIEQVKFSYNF
Assay [7] concerns the target Protein kinase 7 (PK7), Plasmodium falciparum 3D7 (PF3D7_0213400) (UniProt Q7YTF7). Put plainly: inhibition of Plasmodium PK7 catalytic activity – biochemical, TCAMS antimalarial set, Kinase-Glo luminescence (AID 1159587). To be noted: recombinant PfPK7, Kinase-Glo ATP depletion luminescence.
Assay [8] has as its target Calcium-dependent protein kinase 4 (Plasmodium falciparum (isolate 3D7)) (UniProt Q8IBS5). The assay can be described thus: PfCDPK4 kinase inhibitors, biochemical, TCAMS library (AID 1159588; cut-off not given, nearly all actives have IC50 up to about 0.91 µM). Particulars: recombinant PfCDPK4, Kinase-Glo ATP depletion luminescence.

Each structure is given as a SMILES string. “And” between values parts separate entries of the source, which are not always exact repeats. Equal values may be shown once. For some assays here: Measured potencies and affinities stand elsewhere. Some compounds were tested as several samples or in several runs, with calls that do not always agree. The source made the active and inactive calls. Unless noted, how the calls were made is not given here.

Chain of Calcium-dependent protein kinase 4 (Plasmodium falciparum (isolate 3D7)) (Q8IBS5 whole entry, looked up): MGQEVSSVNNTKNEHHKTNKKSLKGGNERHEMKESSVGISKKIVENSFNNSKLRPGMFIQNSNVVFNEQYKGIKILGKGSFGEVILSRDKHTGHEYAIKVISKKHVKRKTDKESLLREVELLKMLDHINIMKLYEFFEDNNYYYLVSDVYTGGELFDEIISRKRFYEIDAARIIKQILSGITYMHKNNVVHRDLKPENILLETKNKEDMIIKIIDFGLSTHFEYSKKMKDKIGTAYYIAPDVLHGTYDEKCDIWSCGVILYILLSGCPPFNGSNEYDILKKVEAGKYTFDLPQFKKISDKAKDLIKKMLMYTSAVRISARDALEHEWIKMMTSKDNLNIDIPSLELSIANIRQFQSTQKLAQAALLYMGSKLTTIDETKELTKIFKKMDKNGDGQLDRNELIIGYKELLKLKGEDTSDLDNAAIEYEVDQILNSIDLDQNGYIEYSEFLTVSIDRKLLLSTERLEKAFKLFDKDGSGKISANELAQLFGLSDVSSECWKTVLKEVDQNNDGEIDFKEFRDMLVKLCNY
Chain of Protein kinase 7 (PK7), Plasmodium falciparum 3D7 (PF3D7_0213400) (Q7YTF7 1-343): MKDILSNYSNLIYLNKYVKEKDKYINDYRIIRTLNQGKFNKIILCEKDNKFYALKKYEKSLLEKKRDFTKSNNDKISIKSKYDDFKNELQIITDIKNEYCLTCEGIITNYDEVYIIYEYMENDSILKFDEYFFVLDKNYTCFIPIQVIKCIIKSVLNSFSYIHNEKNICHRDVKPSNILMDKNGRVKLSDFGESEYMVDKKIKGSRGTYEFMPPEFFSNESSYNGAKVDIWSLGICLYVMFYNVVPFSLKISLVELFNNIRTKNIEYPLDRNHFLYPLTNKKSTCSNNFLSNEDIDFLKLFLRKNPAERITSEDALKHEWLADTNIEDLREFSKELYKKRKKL

The inhibition is the drop in the measured response relative to a control, in per cent. As for `Cc1nc2ccccc2c(=O)n1NCc1ccc(Cl)c(Cl)c1`, the growth inhibition was 92% (active) in assay [1] and 96% (active) in assay [4]. Moreover, the inhibition was 12% (inactive) in assay [2] and 0% (inactive) in assay [3]. Also, the outcome in assay [5], in assay [6], in assay [7] and in assay [8] was inactive.
Turning to `O=C(Nc1cccc(CN2CCCN(Cc3ccc(O)cc3)CC2)c1)c1cccc(Cl)c1`, the growth inhibition in assay [1] was 41% (inactive); in assay [4], 96% (active). Besides, the inhibition in assay [2] is 10% (inactive); in assay [3], 5% (inactive). Also, the result in assay [5], in assay [6], in assay [7] and in assay [8] was inactive.
For `COc1ccc(-c2cc(C(=O)N[C@@H](CC3CCCCC3)C(=O)NCCN3CCCCC3)ccc2O)cc1`, the growth inhibition was 72% (active) in assay [1] and 98% (active) in assay [4]. Besides, the figures for the inhibition in assay [2] and in assay [3] were 3% (inactive) and 0% (inactive), respectively. Further, the result in assay [5], in assay [6], in assay [7] and in assay [8] was inactive.
Take `Cc1cc(N[C@@H](Cc2ccccc2)C(=O)NC2CCCC2)nc(NCCc2cccs2)n1`: the growth inhibition is 14% (inactive) in assay [1] and 99% (active) in assay [4]. Moreover, the inhibition in assay [2] was -6% (inactive); in assay [3], -2% (inactive). Besides, the outcome in assay [5], in assay [6], in assay [7] and in assay [8] was inactive.
Regarding `CN1CCC(NCc2cccc(-c3cccc(-c4nc5ccc(C(F)(F)F)cc5[nH]4)c3)c2)CC1`, the growth inhibition in assay [1] and in assay [4] was 101% (active) throughout. Also, the results for the inhibition in assay [2] and in assay [3] were 35% (inactive) and -1% (inactive), respectively. Also, the result in assay [5], in assay [6], in assay [7] and in assay [8] was inactive.
As to `CC(CCCCC(=O)Nc1ccc(C(F)(F)F)cc1)NCC(O)c1cccc(Cl)c1` (configuration not stated), the growth inhibition in assay [1] is 92% (active); in assay [4] it was 99% (active). For the same molecule, the results for the inhibition in assay [2] and in assay [3] were 51% (active) and -8% (inactive), respectively. Also, the outcome in assay [5], in assay [6], in assay [7] and in assay [8] was inactive.
For the molecule `CCC1CN2CCc3c([nH]c4ccccc34)[C@@H]2C[C@@H]1CC1NCCc2cc(OC)c(OC)cc21` (some centres not stated), the growth inhibition in assay [1] was 67% (active) and 83% (active); in assay [4] it was 100% (active). Further, the inhibition was 33% (inactive) and 26% (inactive) in assay [2]; 3% (inactive) and 1% (inactive) in assay [3]. The outcome in assay [5], in assay [6], in assay [7] and in assay [8] was inactive.
Take `O=C(Nc1ccc(Cn2ncc(N3CCCNCC3)c(Cl)c2=O)cc1)Nc1ccc(-c2ccccc2)cc1`: the growth inhibition was 41% (inactive) and 51% (active) in assay [1]; 93% (active) in assay [4]. In addition, the inhibition in assay [2] was 12% (inactive) and 10% (inactive); in assay [3] it was -2% (inactive) and 8% (inactive). Also, the result in assay [5], in assay [6], in assay [7] and in assay [8] was inactive.
On to `O=C(NC1CCN(Cc2ccccc2)CC1)c1ccc(-c2nc3cc(F)c(F)cc3[nH]2)s1`, for which the growth inhibition in assay [1] is 97% (active); in assay [4] it was 101% (active). Also, the results for the inhibition in assay [2] and in assay [3] were 6% (inactive) and 1% (inactive), respectively. Besides, the outcome in assay [5], in assay [6], in assay [7] and in assay [8] was inactive.
Turning to `O=C1C(c2ccccc2)=C(Nc2cc(Cl)cc(Cl)c2)c2ccccc21`, the growth inhibition in assay [1] was 94% (active); in assay [4], 96% (active). Besides, the figures for the inhibition in assay [2] and in assay [3] were -4% (inactive) and -3% (inactive), respectively. Moreover, the result in assay [5], in assay [6], in assay [7] and in assay [8] was inactive.
As for `CN(C)CCCN(C)C(=O)c1cc2cc(-c3ccccc3)ccc2n1S(=O)(=O)c1ccccc1`, the growth inhibition was 66% (active) in assay [1] and 98% (active) in assay [4]. Further, the inhibition in assay [2] was 29% (inactive); in assay [3], -1% (inactive). In addition, the result in assay [5], in assay [6], in assay [7] and in assay [8] was inactive.
As to `CS(=O)(=O)c1ccc(CCNCc2ccc(-c3ccc(CN(C(=O)c4cccc(C#N)c4)C4CCN(Cc5ccccc5)CC4)cc3)nc2)cc1`, the growth inhibition in assay [1] was 56% (active); in assay [4] it was 96% (active). Also, the inhibition in assay [2] is 20% (inactive); in assay [3], 1% (inactive). The result in assay [5], in assay [6], in assay [7] and in assay [8] was inactive.
In the case of `Cn1ncc2c3c(CCN4CCC(NCc5cc6c(cn5)OCCO6)CC4)c(Cl)cnc3ccc21`, the results for the growth inhibition in assay [1] and in assay [4] were 34% (inactive) and 95% (active), respectively. For the same molecule, the inhibition was 1% (inactive) in assay [2] and 0% (inactive) in assay [3]. Also, the result in assay [5], in assay [6], in assay [7] and in assay [8] was inactive.
Regarding `CC(=O)N1N=C(c2ccc(Cl)cc2)Sc2c1nc(C1CCCCC1)n2C(C)=O`, the growth inhibition in assay [1] is 67% (active); in assay [4] it was 103% (active). In addition, the figures for the inhibition in assay [2] and in assay [3] were 1% (inactive) and -1% (inactive), respectively. For the same molecule, the outcome in assay [5], in assay [6], in assay [7] and in assay [8] was inactive.
Turning to `O=C(Nc1cccc(CN2CCN(Cc3ccc(O)cc3)CC2)c1)c1ccc(Cl)c(Cl)c1`, the growth inhibition is 95% (active) in assay [1] and 102% (active) in assay [4]. In addition, the inhibition was 30% (inactive) in assay [2] and 2% (inactive) in assay [3]. For the same molecule, the outcome in assay [5], in assay [6], in assay [7] and in assay [8] was inactive.
On to `O=C(NC1CCCCC1)N(Cc1cccc(-c2ccc(CNC3CCCC3)cc2)c1)C1CCN(Cc2ccccc2)CC1`, for which the growth inhibition was 89% (active) in assay [1] and 98% (active) in assay [4]. In addition, the inhibition in assay [2] is 37% (inactive); in assay [3], -2% (inactive). For the same molecule, the result in assay [5], in assay [6], in assay [7] and in assay [8] was inactive.
As for `CN(C)CCNC(=O)N1CCCN(c2ncnc3cc(-c4ccccc4)sc23)CC1`, the values for the growth inhibition in assay [1] and in assay [4] were 37% (inactive) and 96% (active), respectively. The inhibition in assay [2] and in assay [3] was 5% (inactive) each time. Moreover, the result in assay [5], in assay [6], in assay [7] and in assay [8] was inactive.
For `FC(F)(F)c1cccc(CNCCCCCNCc2ccc(Cl)cc2)c1`, the growth inhibition in assay [1] was 15% (inactive); in assay [4], 91% (active). For the same molecule, the inhibition is 13% (inactive) in assay [2] and -5% (inactive) in assay [3]. Besides, the result in assay [5], in assay [6], in assay [7] and in assay [8] was inactive.
`CCCCCCCc1ccc(-c2c(C)[nH]c(C)c(Cl)c2=O)cn1`: the growth inhibition in assay [1] was 96% (active); in assay [4] it was 99% (active). Also, the figures for the inhibition in assay [2] and in assay [3] were -4% (inactive) and -2% (inactive), respectively. Further, the result in assay [5], in assay [6], in assay [7] and in assay [8] was inactive.

Values taken from PubChem BioAssay.
